Not all results are given here.
aSyn 5UTR act: Activators via SNCA 5'UTR binding, MLPCN; alpha-synuclein 5'UTR reporter, activators screen; activity score, % (tested at 7.5 µM), hits read low; 7.1% of 300,000 active; in the data active = activity score below about -60%
Hits are given with their value; - = inactive.

SMILES | aSyn 5UTR act
CCC(=O)Nc1cccc(C(=O)/C=C/c2ccccc2)c1 | -208
O=C(Nc1ccc(Cl)cc1)C(Cl)C(=O)c1ccccc1 (stereo not drawn) | -79
COc1ccc(C(=O)Nc2cccc3cccnc23)cc1OC | -71.6
CCCOc1ccc(/C=N/NC(=O)CSc2ccccn2)cc1OC | -77.3
Cc1cccn2c(=O)c3cc(C(=O)NCC4CCCO4)c(=N)n(CCc4ccccc4)c3nc12 (stereo not drawn) | -101
O=c1c2[nH]c3ccccc3c2nc2n1CCCS2 | -75
CCC1CCCCN1C(=O)c1ccc(OC2CCN(C(=O)CCOC)CC2)cc1 (stereo not drawn) | -82.2
CCOC(=O)c1cc2nc(Nc3ccc(OC)cc3)sc2s1 | -83.2
Cc1ccc2nc(NC(=O)c3ccco3)sc2c1 | -
O=C(NCCCC1CCCC1)C1CCC(=O)N(Cc2cccc(F)c2)C1 (stereo not drawn) | -161.5
COc1ccccc1OCC(=O)Nc1ccc2c(c1)OCO2 | -96
CC(C)CC(=O)Nc1ccc(C(=O)NNC(=S)NC(=O)C2CCCCC2)cc1 | -
COc1ccc(/C=C2\SC(=S)N(CC3CCCO3)C2=O)cc1 (stereo not drawn) | -89.2
C/C(=N\NC(=O)c1cc(-c2cccnc2)nc2ccccc12)c1ccccc1O | -
CCOC(=O)c1ccc(N/C=C2\CCCCC2=O)cc1 | -127.1
CC(C)C(=O)N1CCN(c2ccc(NC(=O)c3ccc4c(c3)OCCO4)cc2Cl)CC1 | -109.2
Cc1ccc(NC(=O)COc2ccc3c(c2)CCC3)nc1 | -98
CCOc1ccc2nc(NC(=O)CSC3=NCCS3)sc2c1 | -77.0
Cc1cc(CN(C)C(=O)c2ccc3nc(Cc4ccccc4F)oc3c2)on1 | -62
COc1ccc2cc(C#N)c(SCC(=O)Nc3nonc3C)nc2c1 | -79.4
Cc1ccc(C2=N/C(=C/N3CCOCC3)C(=O)O2)cc1 | -100
COc1ccc(OCc2cc(C(=O)NCCc3ccccc3)no2)c(Cl)c1 | -95
CC(C)c1c(C(=O)N/N=C/c2ccc(OCc3ccc(F)cc3)cc2)nnn1-c1nonc1N | -71.6
C/C(=N\NC(=S)Nc1ccccc1)C1Cc2ccccc2C(=O)O1 (stereo not drawn) | -154
COC(=O)c1c(C)[nH]c(C(=O)/C=C/c2cccc(Cl)c2)c1C | -232
SMILES | aSyn 5UTR act
O=C(N/N=C/C(Br)=C/c1ccccc1)c1ccccc1F | -201
Cc1nc2c(ccc3nc(NC(=O)c4ccc5c(c4)OCCO5)sc32)s1 | -116.6
Cc1cc(C)n2nc(-c3ccc(Br)cc3)cc2n1 | -122
COc1ccccc1Oc1ncnc2c1cnn2-c1ccccc1 | -115.4
CCN(CC)c1ccc(/C=N/NC(=O)c2cnccn2)cc1 | -85
CCCCNC(=O)CCC(=O)Nc1ccc2nc(N3CCC(C)CC3)cc(C)c2c1 | -69
COc1ccc(Nc2ccc(OC)cc2)cc1 | -104.6
CCOc1cc(CNCCc2ccc(S(N)(=O)=O)cc2)ccc1OCc1ccc(Cl)cc1 | -
CCOC(=O)CSC1=NC(=O)/C(=C/c2ccc(Br)cc2)S1 | -61.9
O=c1c(-c2ccc3c(c2)OCCO3)coc2cc(OC3OC(CO)C(O)C(O)C3O)ccc12 (stereo not drawn) | -86.3
CCCc1ccc(-c2cc(C(=O)NCCc3ccc(S(N)(=O)=O)cc3)c3ccccc3n2)cc1 | -115.4
COc1cc2c(cc1NC(=S)Nc1cccc(C)c1)oc1ccccc12 | -124
O=C(Nc1nc2ccc(F)cc2s1)c1cccs1 | -223
CC(=O)c1ccc(Oc2ccc(C(C)=O)cc2)cc1 | -95.8
Cc1c(/C=N\NC(=O)C2COc3ccccc3O2)c2ccccc2n1C (stereo not drawn) | -
CCCCOc1ccc(-n2nc(C)cc2C)nn1 | -72.1
O=C(Nc1ccccc1)C1=C[C@H](c2ccc(C(F)(F)F)cc2)C[C@H](OCCCCO)O1 | -91
Cc1csc(NC(=O)c2nc3nc(C)cc(C)n3n2)n1 | -90.0
CCc1ccn2cc(-c3ccc4c(c3)OCO4)nc2c1 | -
COc1cc(/C=N/NC(=O)CC2(C)OCCCO2)ccc1OCc1ccc(Cl)cc1Cl | -70
O=C(NC1CCCCCC1)c1ccc(N2CCCC2=O)cc1 | -100.6
Cc1cc(C(=O)Nc2ccc(OCc3ccccc3)cc2)c(C)o1 | -134.0
Cc1ccc(C)c(OCc2cc(C(=O)N3C[C@@H](C)O[C@@H](C)C3)no2)c1 | -131
Cc1ccc(F)cc1NC(=O)c1sc2ncn(CC(=O)N3CCN(c4ccccn4)CC3)c(=O)c2c1C | -88.7
O=C1/C(=C/c2ccncc2)CCC/C1=C\c1ccncc1 | -101
SMILES | aSyn 5UTR act
O=C(Nc1ccc(N2CCOCC2)c(Cl)c1)C1CCCCC1 | -68.6
Cc1c(NC(=O)c2ccc(-c3ccccc3)cc2)cccc1C(=O)O | -85
O=C(Nc1nccs1)c1ccc(-c2ccccc2Cl)o1 | -286
Cc1cc(N/N=C/c2ccc([N+](=O)[O-])o2)nc2ccccc12 | -133.2
O=C(N/N=C/c1ccc(OCc2ccccc2)cc1)c1cc[n+](Cc2ccccc2)cc1 | -77
Cc1occc1C(=O)N=Nc1c(O)[nH]c2ccc(Br)cc12 | -237.1
COc1ccc(C(=O)Nc2cc(OC)cc(OC)c2)cc1 | -62
CCCCOc1ccc(CSC2=NCCN2)cc1[N+](=O)[O-] | -82.0
O=C(CC(=O)c1ccccc1)Nc1ccccn1 | -130
CC(C)(C)NC(=O)NCCc1ccccc1 | -95.5

High-throughput results (PubChem BioAssay)
